Screening results from PubChem.
ClpP mod: qHTS Assay for Activators of ClpP; 1.9% of 340,000 active; AID 651965, 2013; Potency, µM (series often up to 57.5 µM), inactives show top-dose activity change, negative = active; purified B. subtilis ClpP, FRET peptide cleavage, 20 min; active means well fitted falling curve with a large enough effect; inconclusive means small, poorly fitted or top-dose-only effect; inactive means no such curve, though single readings can be large or run the other way; further: the source files actives as falling curves though it sought activators and does not explain the sign; nearly all actives have a fitted effect of over 65% in size
Target sequence (P80244 whole entry, looked up): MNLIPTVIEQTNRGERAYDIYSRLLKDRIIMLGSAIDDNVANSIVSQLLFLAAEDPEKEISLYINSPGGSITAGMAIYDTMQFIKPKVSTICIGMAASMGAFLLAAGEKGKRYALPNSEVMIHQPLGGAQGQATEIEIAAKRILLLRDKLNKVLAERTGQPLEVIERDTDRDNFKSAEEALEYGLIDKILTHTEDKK
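Buffer: 100 mM Tris/HCl pH8, 100 mM KCl, 0.05% low protease BSA, 2.5% glycerol, 0.01% Tween-20. ClpP 10 microg/mL final; 20 min RT; delta FRET normalized to ADEP and DMSO controls.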
GLP1R inv ag: inverse agonists of human GLP-1 receptor. 1.6% of 410,000 active. AID 624417. P43220. HEK293 GLP-1R CRE-luciferase, luminescence, 24 h; GLP-1R form is constitutively active. Potency, µM (series often up to 38.3 µM), for the others: at the top dose activity change, negative = inhibition, actives largely listed as inhibitors; further: on the % scale 0 is the no-effect control and ±100 the full control effect; nearly all actives have a fitted effect of over 55% in size
Target sequence (P43220 whole entry, looked up): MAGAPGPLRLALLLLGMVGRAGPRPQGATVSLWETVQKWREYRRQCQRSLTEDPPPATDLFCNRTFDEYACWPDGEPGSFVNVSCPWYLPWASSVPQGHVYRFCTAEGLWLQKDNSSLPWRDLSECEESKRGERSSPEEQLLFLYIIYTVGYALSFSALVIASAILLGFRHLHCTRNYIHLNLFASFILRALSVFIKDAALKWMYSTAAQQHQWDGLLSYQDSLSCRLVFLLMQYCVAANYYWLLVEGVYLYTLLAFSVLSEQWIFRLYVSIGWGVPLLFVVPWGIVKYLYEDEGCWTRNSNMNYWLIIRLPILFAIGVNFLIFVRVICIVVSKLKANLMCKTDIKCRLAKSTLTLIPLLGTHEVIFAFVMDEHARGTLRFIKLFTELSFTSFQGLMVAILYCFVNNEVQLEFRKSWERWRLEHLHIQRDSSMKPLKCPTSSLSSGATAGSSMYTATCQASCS
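Constitutively active GLP-1R drives a cAMP-responsive luciferase in stably transfected HEK293 cells; test compounds are added after overnight (12 h) attachment and left 24 hr, and signal loss in luminescence marks inhibition.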
GLP-1R agonist: agonists of human GLP-1 receptor; P43220; HEK293 GLP-1R CRE-luciferase, luminescence, 4-6 h; cells express a hypersensitive GLP-1R form; 0.007% of 380,000 active; Potency, µM (doses to about 45.6 µM), for inactives: top-dose activation, most hits filed as activators; further: % of control where 0% means no effect
GLP1R cytotox: cytotoxicity in counter-screen for GLP-1R inverse agonists. HEK293 cAMP-luciferase reporter cells, luminescence, 24 h. Potency, µM (doses to about 38.3 µM), for inactives: top-dose activity change, negative = inhibition, hits mostly inhibitors. 0.13% of 410,000 active;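 further: loss of luciferase light is scored as toxicity; on the % scale 0 is the no-effect control and ±100 the full control effect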
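To flag toxic compounds, the library was rerun on cells for 24 hr at 37 deg C and 5% CO2. Viability-linked luminescence was captured 12 min after adding luciferase detection reagent.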
Numbers without * were called inactive; u = inconclusive; x = no result given; ! = not confirmed by another sample. Rows were chosen to be rich in hits. Some 3.2% of all compounds tested hit in one or more screens of this group. Unless noted, the call rests on the fitted dose curve; in most records, active means well fitted curve in the direction sought with a large enough effect; inconclusive means small, poorly fitted or top-dose-only effect, or another doubt; inactive means no such curve, though single readings can be large; an effect the other way counts as inactive or inconclusive. Potency means the concentration at half of the fitted maximal effect.

SMILES	ClpP mod	GLP1R inv ag	GLP-1R agonist	GLP1R cytotox
O=C(COC(=O)c1cc([N+](=O)[O-])ccc1N1CCOCC1)NCc1ccc(Cl)cc1Cl	0%	11µM*	7%	-25%
CC(=O)N(C)c1ccc(NC(=S)Nc2cccc3ccccc23)cc1	32µM*	-1%	3%	-16%
CCOc1cccc2sc(N3CCN(C(=O)c4ccc5ncsc5c4)CC3)nc12	22µM*	18%	1%	0%
FC(F)(F)c1cccc(CN2CCC(c3cc(-c4cccs4)n[nH]3)CC2)c1	x	6.3µM*	14%	u
CC(=O)Nc1ccc(-c2nnc3n(CC(C)C)c(=O)c4ccccc4n23)cc1	0%	6%	x	1%
Cc1ccnc(NS(=O)(=O)Cc2ccccc2)c1	40µM*	0%	-1%	-13%
Cc1cc(Cl)ccc1NNC(=O)c1c(C)noc1C	1%	1.4µM*	14%	u
CN(C)C(=O)CSc1nnc(-c2cc(-c3cccs3)nc3ccccc23)o1	25µM*	24%	7%	25%
O=C(c1ccc(Cl)cc1)N(Cc1ccco1)Cc1ccco1	-2%	-30%	x	4%
O=C(Nc1ccccc1)N1N=C(c2cccs2)CC1c1cccs1 (centres undefined)	32µM*	u	1%	9%
COCCN(C(=O)COC(=O)Cc1coc2cc3c(cc12)CCC3)c1c(N)n(Cc2ccccc2)c(=O)[nH]c1=O	18µM*	-25%	0%	8%
Cc1ccc2c(=O)cc(C(=O)Nc3ccc(S(=O)(=O)Nc4nc(C)cc(C)n4)cc3)oc2c1	3%	9%	x	-8%
CCOC(=O)N1CCN(C(=O)c2ccc3nc(N4CCCCC4)sc3c2)CC1	u	-2%	11%	1%
CCOc1ccc(N=Cc2ccc3ccccc3c2)cc1	-2%	23%	-7%	-3%
CCC(CC)C(=O)N(C)c1c(C)nc2c(OCc3cc(Cl)cc(Cl)c3)cccn12	-5%	11µM*	10%	-1%
CN(C)CCCN(Cc1ccccc1)C(=S)Nc1cccc(C(F)(F)F)c1	1%	u	17%	u
N#CCCn1cc(/C=N/O)c(-c2ccc(-c3ccccc3)cc2)n1	-7%	u	-2%	-2%
CCOc1cc(-c2nc3ccccn3c2NCC2CCCO2)ccc1O (centres undefined)	u	2%	4%	13%
C=C(Cl)COc1cc(C)cc2oc(=O)cc(CC)c12	32µM*	6%	19%	-5%
CCOC(=O)C1(Cc2cccc(OC)c2)CCN(Cc2cccc(O)c2)CC1	x	11µM*	6%	-2%
CCc1ccc(C(C)NC(=O)c2ccc3c(c2)OCO3)cc1 (centres undefined)	-1%	11µM*	12%	-3%
CC(NC(=O)CCC(=O)NC(C)C1COc2ccccc2O1)C1COc2ccccc2O1 (centres undefined)	0%	8.9µM*	6%	-14%
O=S(=O)(c1cccc(F)c1)N1CCN(c2ncnc3scc(-c4ccc(F)cc4)c23)CC1	25µM*	-11%	-2%	-3%
CCn1ccc2cc(S(=O)(=O)N3CCC(C(=O)NCc4ccc(OC)cc4)CC3)ccc21	-28%	u	x	13%
CCCCn1c(N)c(N(CCC(C)C)C(=O)c2ccccc2C)c(=O)[nH]c1=O	x	1%	0%	6%
SMILES	ClpP mod	GLP1R inv ag	GLP-1R agonist	GLP1R cytotox
COc1ccc(-c2cc(C(F)(F)F)nc(N3CCCCCC3)n2)cc1	22µM*	-9%	-12%	11%
O=C(Nc1ccc(Cl)cc1)C1Cc2c(-c3ccccc3Oc3ccccc3)ccnc2O1 (centres undefined)	-7%	u	-5%	-4%
CN(C)Cc1nc2c(c(=O)[nH]1)C1(CCCCC1)Cc1ccccc1-2	-2%	-17%	-2%	5%
Cn1c2ccccc2c2cnn(CC(=O)N3CCN(c4cccc(C(F)(F)F)c4)CC3)c(=O)c21	-2%	5%	x	-9%
CCN(CC)C(=O)Cn1cc(SCC(=O)Nc2ccccc2F)c2ccccc21	2%	-5%	x	1%
O=S1(=O)CC(O)C(N2CCC(c3ccccc3)CC2)C1 (centres undefined)	-3%	7%	2%	35%
CCOc1cc(S(=O)(=O)NCc2ccco2)c(OCC)cc1-n1cnnn1	22%	32%	9%	-19%
CC(=O)c1ccc(NC(=O)c2cc(-c3ccc(C)s3)nc3ccccc23)cc1	-26%	5%	x	-7%
CC(C)Cn1cc(C(=O)N2CCN(c3ccccn3)CC2)c2c3ccccc3n(C)c2c1=O	16µM*	0%	2%	-20%
CCCOC(=O)CSc1nc(N)c(C#N)c(-c2ccco2)c1C#N	25µM*	11%	6%	-9%
Cc1ccc(C)c(NC(=O)c2nn(C)c3c2CS(=O)(=O)c2ccccc2-3)c1	-5%	8%	1%	9%
C=CCn1c(O)c(N=NC(=S)Nc2ccc(OC)cc2)c2ccccc21	22µM*	u	-4%	u
Cc1cc(C)c(/C=C/c2onc(C)c2S(=O)(=O)N2CCC(C(=O)NCc3ccco3)CC2)c(C)c1	-7%	u	x	-4%
Cn1ncc2c(N3CCN(c4ccc(F)cc4)CC3)ncnc21	0%	1%	x	1%
CCCCCC(=O)N1C[C@H](O)[C@@H](n2cc(-c3ccc(F)cc3)nn2)C[C@@H]1c1ccc(Cl)cc1	1%	10µM*	5%	u
COc1ccccc1N1CCN(c2ncnc3c2cnn3C)CC1	1%	2%	x	-14%
CCOc1ccc(N(C(C)=O)c2nc(C)cc(C)c2C#N)cc1	25µM*	15%	1%	-2%
COc1cccc(C(=O)Nc2cccc(C(=O)OCc3cc(=O)n4c5c(sc4n3)CCCC5)c2)c1	-29%	7%	x	1%
CC(C)c1ccc(NC(=O)CN2C(=O)COc3ccc(S(=O)(=O)Nc4ccccc4)cc32)cc1	-2%	-2%	-2%	6%
CC1CCC/C(=C\Nc2ccc3c(c2)OCO3)C1=O (centres undefined)	-1%	-4%	2%	u
Cc1cccc2sc(N(Cc3cccnc3)C(=O)C3CCCCC3)nc12	1%	u	x	-3%
Cc1ccccc1C(=O)Nc1cccc(N)c1	1%	-21%	-1%	-21%
CC(NS(=O)(=O)c1cccc(Cl)c1)C(=O)Nc1ccc(-c2nc3ccccc3s2)cc1 (centres undefined)	35µM*	1%	-16%	-28%
COc1ccc(N2CCN(CC(=O)Nc3ccc(SC(F)F)cc3)CC2)cc1	-1%	10µM*	-6%	-6%
